In PubChem BioAssay (EPA / NIEHS):
Inconclusive results are not listed. The source made the active and inactive calls. The calls were made as follows, unless noted: active = hit-call score of the fitted dose curve at least 0.9, where 1 is the maximum; inconclusive = response in the unintended direction; inactive = score below 0.9.

Assays:
PGR (gene 5241) [1] = biological target: PGR (gene 5241) (UniProt P06401); assay: TOX21_PR_BLA_Followup_Antagonist_ratio: Tox21 HEK293 Progesterone Receptor (PR) Antagonism Beta-lactamase Follow-Up Assay, Ratio (AID 2283934)
Chain of PGR (gene 5241) (P06401 whole entry, looked up): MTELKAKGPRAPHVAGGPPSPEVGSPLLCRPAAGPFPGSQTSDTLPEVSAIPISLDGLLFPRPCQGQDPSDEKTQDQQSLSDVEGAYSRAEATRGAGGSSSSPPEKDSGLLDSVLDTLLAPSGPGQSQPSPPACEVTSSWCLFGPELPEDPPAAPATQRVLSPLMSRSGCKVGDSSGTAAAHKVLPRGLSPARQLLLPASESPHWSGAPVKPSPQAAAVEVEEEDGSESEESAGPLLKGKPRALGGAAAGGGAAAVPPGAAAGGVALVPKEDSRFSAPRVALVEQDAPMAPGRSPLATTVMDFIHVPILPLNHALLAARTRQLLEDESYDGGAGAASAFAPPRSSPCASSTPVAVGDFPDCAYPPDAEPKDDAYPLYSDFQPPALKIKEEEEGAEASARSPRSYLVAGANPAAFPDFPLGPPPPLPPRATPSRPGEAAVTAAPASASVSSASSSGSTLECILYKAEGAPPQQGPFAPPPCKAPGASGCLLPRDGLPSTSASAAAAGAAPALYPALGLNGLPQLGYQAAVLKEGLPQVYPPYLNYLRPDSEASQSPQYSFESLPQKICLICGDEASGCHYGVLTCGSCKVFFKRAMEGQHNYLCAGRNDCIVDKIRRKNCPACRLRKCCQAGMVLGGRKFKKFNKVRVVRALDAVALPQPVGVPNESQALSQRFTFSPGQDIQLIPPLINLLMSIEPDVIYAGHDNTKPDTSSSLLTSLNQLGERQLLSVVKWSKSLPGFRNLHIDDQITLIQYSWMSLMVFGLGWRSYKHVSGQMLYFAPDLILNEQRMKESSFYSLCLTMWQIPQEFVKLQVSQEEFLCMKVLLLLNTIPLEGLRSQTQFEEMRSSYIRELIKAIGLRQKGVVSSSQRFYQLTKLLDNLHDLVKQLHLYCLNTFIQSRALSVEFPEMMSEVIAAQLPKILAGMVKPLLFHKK
In short: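 PR-UAS-bla HEK293T cells in medium with 2% charcoal-stripped FBS were treated with compounds plus 1 nM (final) promegestone (R5020) for 16 hr at 37C. LiveBLAzer B/G FRET substrate was then added for 2 h at room temperature; signal is cleaved/uncleaved substrate ratio versus DMSO.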

[2] = TOX21_PR_BLA_Followup_Agonist_viability: Viability Assessment in the Tox21 HEK293 Progesterone Receptor (PR) Agonism Beta-lactamase Follow-Up Assay (AID 2283935);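 also: signal loss means lower viability so actives are cytotoxic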
In short: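 PR-UAS-bla HEK293T cells in 2% charcoal-stripped FBS medium, compound added after 6 hr plating, 16 hr at 37C/5% CO2. After bla FRET read, CellTiter-Glo added; luminescence read after 30 min at room temperature; signal loss marks cytotoxicity.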

[3] = TOX21_PR_BLA_Followup_Antagonist_viability: Viability Assessment in the Tox21 HEK293 Progesterone Receptor (PR) Antagonism Beta-lactamase Follow-Up Assay (AID 2283936);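 also: hits lower the luminescence signal meaning cytotoxicity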
In short: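 PR-UAS-bla HEK293T cells (3,000/well, 2% charcoal-stripped FBS) given compound plus R5020 agonist, 16 h at 37C. CellTiter-Glo added after bla read, 30 min at room temperature; luminescence loss indicates cytotoxicity.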

PGR (gene 5241) [4] = biological target: PGR (gene 5241) (UniProt P06401); assay: TOX21_PR_LUC_Followup_Antagonist: Tox21 HEK293 Progesterone Receptor (PR) Antagonism Luciferase Follow-Up Assay (AID 2283938);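 also: curve fitted upward as signal gain over DMSO baseline despite antagonist label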
In short: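 Cells are grown 5 days in charcoal-stripped-FBS assay medium, plated, left 5 h, then dosed with compound and incubated 16 h. ONE-Glo reagent is added and luminescence read after 30 min.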

[5] = CEETOX_H295R_ESTRONE_noMTC: CeeTox H295R High-throughput Steroidogenesis Assay for Estrone, maximum tolerated concentration (MTC) filtered results only (AID 2283921; active = hit-call score of the fitted dose curve at least 0.9, where 1 is the maximum; inactive = score below 0.9); conditions: actives raise or lower the signal
Protocol: (§1) CEETOX_H295R is a cell-based, multiplexed-readout assay that uses H295R, a human adrenal gland cell line, with measurements taken at 48 hours after chemical dosing in a 96-well plate.CEETOX_H295R_ESTRONE_noMTC is one of 12 assay component(s) measured or calculated from the CEETOX_H295R assay (11 hormones and 1 viability assay). It is designed to make measurements of hormone induction, a form of inducible reporter, as detected with absorbance signals by HPLC-MS-MS technology. The concentrations for these components have not been pre-filtered for the maximum tolerated concentration (MTC) based on the MTT assay (_noMTC).Data from the assay component CEETOX_H295R_ESTRONE_noMTC was analyzed into 1 assay endpoint. This assay endpoint, CEETOX_H295R_ESTRONE_noMTC, was analyzed with bidirectional fitting relative to DMSO as the negative control and baseline of activity. […]
(§2) Cell culture and media preparation procedures were conducted in accordance with OECD Test No. 456 guidelines, with minor modifications. […] For steroid quantification, media samples were shipped to OpAns, LLC (Durham, NC) on dry ice, and samples were thawed to room temperature prior to liquid-liquid extraction. […] Steroid hormones were separated by HPLC, eluted using a reverse phase C18 gradient with electrospray positive ionization, followed by quantification by tandem mass spectrometry (MS/MS). […]

[6] = CEETOX_H295R_TESTO_noMTC: CeeTox H295R High-throughput Steroidogenesis Assay for Testosterone (TESTO), maximum tolerated concentration (MTC) filtered results only (AID 2283924; active = hit-call score of the fitted dose curve at least 0.9, where 1 is the maximum; inactive = score below 0.9); conditions: actives raise or lower the signal
Protocol: as §1, with “plate.CEETOX_H295R_TESTO_noMTC” for “plate.CEETOX_H295R_ESTRONE_noMTC”, “CEETOX_H295R_TESTO_noMTC” for “CEETOX_H295R_ESTRONE_noMTC”, “CEETOX_H295R_TESTO_noMTC,” for “CEETOX_H295R_ESTRONE_noMTC,”
as §2

[7] = biological target: T1, Thyroid hormone receptor alpha (Rattus norvegicus) + Thyroid hormone receptor beta (Rattus norvegicus) (UniProt P18113+P63059); assay: TOX21_TR_LUC_GH3_Agonist_Followup: Tox21 GH3 Thyroid Hormone Receptor Agonism Luciferase Follow-Up Assay (AID 2283939)
T1 sequence (P63059 whole entry, looked up): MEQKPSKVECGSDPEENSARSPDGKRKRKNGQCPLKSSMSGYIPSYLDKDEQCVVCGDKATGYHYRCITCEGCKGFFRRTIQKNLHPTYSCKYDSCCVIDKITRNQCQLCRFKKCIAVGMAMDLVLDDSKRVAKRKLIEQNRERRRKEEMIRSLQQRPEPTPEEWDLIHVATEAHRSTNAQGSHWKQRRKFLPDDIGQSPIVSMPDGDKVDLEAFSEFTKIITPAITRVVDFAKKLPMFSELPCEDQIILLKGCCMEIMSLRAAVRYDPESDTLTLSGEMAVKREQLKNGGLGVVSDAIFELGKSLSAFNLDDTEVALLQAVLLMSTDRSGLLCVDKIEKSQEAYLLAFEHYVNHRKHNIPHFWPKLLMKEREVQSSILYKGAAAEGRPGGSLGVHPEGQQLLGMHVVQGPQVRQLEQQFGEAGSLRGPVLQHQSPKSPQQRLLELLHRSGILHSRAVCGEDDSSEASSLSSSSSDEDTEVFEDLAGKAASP
T1 sequence (P18113 whole entry, looked up): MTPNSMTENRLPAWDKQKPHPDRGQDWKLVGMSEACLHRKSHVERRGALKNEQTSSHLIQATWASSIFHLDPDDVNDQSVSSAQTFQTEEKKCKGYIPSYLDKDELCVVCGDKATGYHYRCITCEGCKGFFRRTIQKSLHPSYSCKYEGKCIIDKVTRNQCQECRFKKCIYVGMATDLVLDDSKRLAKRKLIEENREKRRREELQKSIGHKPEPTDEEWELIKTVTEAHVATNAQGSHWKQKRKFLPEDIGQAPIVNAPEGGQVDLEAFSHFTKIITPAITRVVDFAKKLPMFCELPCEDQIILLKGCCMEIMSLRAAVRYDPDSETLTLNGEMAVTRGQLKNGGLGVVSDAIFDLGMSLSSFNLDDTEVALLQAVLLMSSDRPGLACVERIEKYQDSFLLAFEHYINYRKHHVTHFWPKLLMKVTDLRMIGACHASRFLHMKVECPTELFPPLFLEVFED
In short: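 Rat GH3 cells (1,500/well) in serum-free assay medium, treated with 15-point series, 92 uM to 5 nM final, for 24 h at 37C. Luciferase via ONE-Glo luminescence; gain of signal fitted against DMSO, T3 positive control.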

THRA (gene 7067) = THRA (gene 7067) (UniProt P10827); assay: TOX21_TRA_COA_Agonist_Followup_ratio: Tox21 Thyroid Hormone Receptor alpha Agonism through Coactivator Recruitment Follow-Up Assay, Ratio (AID 2283948; active = hit-call score of the fitted dose curve at least 0.9, where 1 is the maximum; inactive = score below 0.9)
Chain of THRA (gene 7067) (P10827 whole entry, looked up, the tested form may be a part): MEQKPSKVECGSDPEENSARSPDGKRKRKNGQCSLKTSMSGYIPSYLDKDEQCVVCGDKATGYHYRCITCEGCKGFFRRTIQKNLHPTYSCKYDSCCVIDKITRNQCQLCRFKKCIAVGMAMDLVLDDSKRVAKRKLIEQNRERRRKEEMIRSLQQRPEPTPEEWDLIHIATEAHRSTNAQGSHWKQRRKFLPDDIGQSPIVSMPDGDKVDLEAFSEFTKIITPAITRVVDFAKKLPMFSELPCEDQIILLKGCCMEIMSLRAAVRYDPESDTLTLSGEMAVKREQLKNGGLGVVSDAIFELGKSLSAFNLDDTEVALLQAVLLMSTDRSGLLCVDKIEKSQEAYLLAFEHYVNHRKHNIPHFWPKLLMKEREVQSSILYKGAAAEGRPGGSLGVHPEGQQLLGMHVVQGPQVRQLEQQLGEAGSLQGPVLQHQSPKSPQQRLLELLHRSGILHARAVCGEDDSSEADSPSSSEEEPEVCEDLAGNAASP
In short: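 Follow-up specificity assay in which TRα ligand-binding domain, expressed as a GST fusion, recruits a fluorescein-labelled SRC-2 peptide. Energy transfer from a terbium anti-GST antibody gives the acceptor/donor ratio, fitted upward relative to DMSO.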

[8] = biological target: T1, Thyroid hormone receptor alpha (Rattus norvegicus) + Thyroid hormone receptor beta (Rattus norvegicus); assay: TOX21_TR_LUC_GH3_Antagonist_Followup: Tox21 GH3 Thyroid Hormone Receptor Antagonism Luciferase Follow-Up Assay (AID 2283942)
In short: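 Antagonist mode: GH3 cells seeded 1,500/well, compounds at 15 concentrations (92 uM to 5nM final) plus T3 at 1.0 nM final, 24 h at 37C. Luciferase read with ONE-Glo after 30 min at room temperature.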

THRB (gene 7068) = THRB (gene 7068) (UniProt P10828); assay: TOX21_TRB_BLA_Antagonist_Followup_ratio: Tox21 Thyroid Hormone Receptor beta Antagonism Beta-lactamase (BLA) Follow-Up Assay, Ratio (AID 2283958)
Chain of THRB (gene 7068) (P10828 whole entry, looked up, the tested form may be a part): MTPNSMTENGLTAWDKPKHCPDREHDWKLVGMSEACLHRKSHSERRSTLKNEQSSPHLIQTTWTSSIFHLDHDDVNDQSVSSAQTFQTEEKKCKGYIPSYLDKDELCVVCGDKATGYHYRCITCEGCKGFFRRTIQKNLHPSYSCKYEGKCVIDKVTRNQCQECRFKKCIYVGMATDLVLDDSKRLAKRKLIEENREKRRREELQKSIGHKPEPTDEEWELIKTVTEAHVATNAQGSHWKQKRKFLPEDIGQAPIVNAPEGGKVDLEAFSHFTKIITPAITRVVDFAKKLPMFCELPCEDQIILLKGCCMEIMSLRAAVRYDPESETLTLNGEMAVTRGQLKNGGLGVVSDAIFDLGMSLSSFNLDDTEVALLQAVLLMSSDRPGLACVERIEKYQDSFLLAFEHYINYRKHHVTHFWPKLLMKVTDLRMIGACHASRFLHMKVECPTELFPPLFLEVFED
In short: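 GAL4-DBD/human TRβ-LBD fusion in GeneBLAzer UAS-bla HEK293T cells, 3,000 cells/well in phenol red-free DMEM with 2% charcoal-stripped FBS; compounds at 11 concentrations in triplicate, 18 h at 37C. CCF4-AM substrate 2 h, 460:530 nm ratio relative to DMSO.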

In the case of CC(=O)[C@@]1(O)CC[C@H]2[C@@H]3CCC4=CC(=O)CC[C@]4(C)[C@H]3CC[C@@]21C, the outcome (PGR (gene 5241) [1]) is reported as “inactive”, the outcome [2] is reported as “inactive” and the outcome [3] is reported as “inactive”. The outcome (PGR (gene 5241) [4]) was “inactive”.
In the case of Nc1nc(=S)c2[nH]cnc2[nH]1, the outcome [5] is reported as “inactive” and the AC50 [6] is reported as 74.5 µM (active).
In the case of Cc1occc(=O)c1O, the outcome [7] is reported as “inactive” and the outcome (THRA (gene 7067)) is reported as “inactive”.
With Nc1nc(Cl)nc2c1ncn2[C@H]1C[C@H](O)[C@@H](CO)O1 the outcome [8] was “inactive” and the outcome (THRB (gene 7068)) was “inactive”.
For O=C(Oc1ccccc1)c1cccc(C(=O)Oc2ccccc2)c1, the outcome [6] was “inactive”.
For NC(=Nc1ccccc1)Nc1ccccc1, the outcome [5] was “inactive”.
